High-throughput results (PubChem)
RGS12 GoLoco inh: blocks human Gai1 binding to RGS12 GoLoco peptide, red readout | actives 0.44% (n = 230,000) | Gai1:RGS12 GoLoco peptide FP, rhodamine, 10 min | Potency, µM (series often up to 61.6 µM), for the others: at the top dose activity, negative = inhibition, hits mostly inhibitors | P63096; active = well fitted inhibition curve with a large enough effect, not every such curve was filed as active; inactive = no such curve, though single readings can be large or run the other way; also: nearly all actives have a fitted effect of over 30% in size
APE1 inh: APE1 (human) endonuclease inhibition | Potency, µM (top dose mostly 65.8 µM), without a hit: top-dose activity change, negative = inhibition, usual class: inhibitors | AID 2517 | actives 0.35% (n = 350,000) | P27695 | recombinant APE1, TAMRA/BHQ-2 abasic DNA cleavage fluorescence;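 also: plate controls were vehicle for no effect and reference inhibitor for full effect; nearly all actives have a fitted effect of over 55% in size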
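Compound pre-exposure to 0.75 nM APE1, 15 min at ambient temperature. Reaction initiated with 50 nM TAMRA/BHQ-2 THF substrate, read immediately in kinetic mode, 525 nm excitation, 598 nm emission.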
L3MBTL1 inh: inhibitors of human L3MBTL1 | actives 0.66% (n = 230,000) | AID 485360 | AlphaScreen L3MBTL1–H3K9me1 peptide binding | Potency, µM (top dose mostly 57.1 µM), without a hit: at the highest dose activity, negative = inhibition, hits mostly inhibitors | Q9Y468; also: nearly all actives have a fitted effect of over 60% in size
Target sequence (Q9Y468 whole entry, looked up): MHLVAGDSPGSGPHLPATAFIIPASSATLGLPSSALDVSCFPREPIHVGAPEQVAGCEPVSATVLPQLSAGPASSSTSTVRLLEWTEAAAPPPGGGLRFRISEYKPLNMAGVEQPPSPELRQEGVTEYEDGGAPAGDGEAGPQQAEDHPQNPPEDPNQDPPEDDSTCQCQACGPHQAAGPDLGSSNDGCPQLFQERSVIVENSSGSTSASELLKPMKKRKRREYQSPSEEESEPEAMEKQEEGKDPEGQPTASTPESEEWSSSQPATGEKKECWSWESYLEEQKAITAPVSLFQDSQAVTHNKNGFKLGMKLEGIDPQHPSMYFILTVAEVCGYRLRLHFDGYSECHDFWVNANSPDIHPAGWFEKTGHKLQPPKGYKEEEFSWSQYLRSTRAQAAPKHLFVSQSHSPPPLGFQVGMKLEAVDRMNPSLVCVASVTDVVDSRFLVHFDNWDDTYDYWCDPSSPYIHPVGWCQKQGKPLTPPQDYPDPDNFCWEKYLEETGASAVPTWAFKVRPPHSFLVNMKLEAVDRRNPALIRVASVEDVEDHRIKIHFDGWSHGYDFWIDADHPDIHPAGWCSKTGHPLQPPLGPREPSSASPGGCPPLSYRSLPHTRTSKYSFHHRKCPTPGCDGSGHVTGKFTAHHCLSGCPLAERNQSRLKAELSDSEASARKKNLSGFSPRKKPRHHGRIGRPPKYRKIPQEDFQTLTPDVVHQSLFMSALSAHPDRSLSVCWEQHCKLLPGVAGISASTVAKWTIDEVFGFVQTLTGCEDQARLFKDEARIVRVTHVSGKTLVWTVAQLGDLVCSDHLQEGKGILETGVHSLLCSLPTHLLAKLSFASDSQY
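First, the protein-peptide complex forms for 30 min at room temperature (L3MBTL1 50 nM, biotinylated H3K9me1 peptide 75 nM). Next, compounds are pin-transferred and incubated 30 min. Finally, AlphaScreen beads are added and read after 30 min.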
KDM4E inh: inhibitors of human JMJD2E histone demethylase. B2RXH2. JMJD2E catalytic domain, FDH-coupled NADH fluorescence (FDH is formaldehyde dehydrogenase). Potency, µM (doses to about 57.1 µM), inactives show top-dose activity change, negative = inhibition, hits mostly inhibitors. actives 1.6% (n = 230,000); active = well fitted inhibition curve with a large enough effect, not every such curve was filed as active; inconclusive = small, poorly fitted or top-dose-only effect, or another doubt; inactive = no such curve, though single readings can be large or run the other way;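 also: 0% = wells with enzyme and -100% = buffer wells without enzyme; nearly all actives have a fitted effect of over 50% in size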
RECQ1 inh-1: RECQ1 (human) helicase inhibition | P46063 | RECQ1 DNA unwinding, red fluorescence kinetic read | Potency, µM (top dose mostly 57.3 µM), for the others: top-dose activity, negative = inhibition, most hits filed as inhibitors | actives 0.54% (n = 240,000);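 also: plate controls were vehicle for no effect and no enzyme for full effect; nearly all actives have a fitted effect of over 30% in size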
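50 nM RECQ1T1 preincubated 15 min with compound in Tris pH 8.0 buffer with MgCl2, DTT, Tween-20 and 2.5 ug/ml poly(dI-dC); started with 200 nM TAMRA/BHQ-2 forked duplex and 2 mM ATP. Unwinding read as fluorescence (525/598 nm), two reads 2 h apart.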
BLM inh: blocks DNA unwinding by human BLM helicase. P54132. recombinant BLM DNA unwinding, fluorescence dequenching. Potency, µM (titrated, usually from 56.1 µM), without a hit: at the highest dose activity change, negative = inhibition, actives largely listed as inhibitors. actives 0.2% (n = 350,000). AID 2528;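 also: plate controls were vehicle for no effect and no enzyme for full effect; nearly all actives have a fitted effect of over 35% in size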
RECQ1 inh conf: confirmation of human RECQ1 helicase inhibitors. shares compounds with RECQ1 inh-1. RECQ1 helicase DNA unwinding, fluorescence. Potency, µM (titrated, usually from 229 µM), without a hit: at the top dose activity change, negative = inhibition, actives largely listed as inhibitors. actives 28% (n = 610); also: nearly all actives have a fitted effect of over 45% in size
RECQ1 ADP FP: counter-screen for RECQ1 inhibitors: ADP displacement. actives 27% (n = 530). Potency, µM (top dose mostly 228 µM), without a hit: top-dose activity change, negative = inhibition, most hits filed as inhibitors. ADP fluorescence polarization displacement counterscreen. shares compounds with RECQ1 inh-1; also: nearly all actives have a fitted effect of over 45% in size
RECQ1 inh-2: blocks human RECQ1 DNA unwinding; shares compounds with RECQ1 inh-1; recombinant RECQ1 DNA unwinding, red fluorescence; Potency, µM (titrated, usually from 119 µM), for inactives: at the top dose activity, negative = inhibition, usual class: inhibitors; actives 15% (n = 1,100); AID 504841; also: nearly all actives have a fitted effect of over 50% in size
* = called active by the depositor; i = inactive; ? = inconclusive; . = not tested or not shown; [ ] = remark or other dose. The sample as a whole holds a higher share of hits than the screen did. Unless noted, calls follow the shape of the dose curve; as a rule, active = well fitted curve in the direction sought with a large enough effect; inconclusive = small, poorly fitted or top-dose-only effect, or another doubt; inactive = no such curve, though single readings can be large; an effect the other way counts as inactive or inconclusive. Unless noted, % is scaled to controls: 0 for no effect and ±100 for the full control effect; potency is read from the fitted curve at half-maximal effect.

SMILES	RGS12 GoLoco inh	APE1 inh	L3MBTL1 inh	KDM4E inh	RECQ1 inh-1	BLM inh	RECQ1 inh conf	RECQ1 ADP FP	RECQ1 inh-2
CCn1c(NN)nc2sc3c(c2c1=O)CCC3	37%	0%	.	?	?	-16%	.	.	-11%
Cc1ccc(-n2nnc(-c3nccs3)n2)cc1	9%	?	22%	-1%	0.89µM*	3%	12%[114 µM]	32%[91.9 µM]	0%
O=C(O)c1ccc2c(c1)C(=O)N(c1cccc(C(=O)/C=C/c3ccccc3)c1)C2=O	-5%	23%	11%	8%	6.3µM*	-11%	?	3%[91.9 µM]	?
O=c1[nH]c(=O)n(Cc2ccccc2)c2nc(-c3ccco3)cc(C(F)(F)F)c12	17%	-6%	-2%	?	-15%	0%	.	.	.
COc1ccccc1-n1c(SCC(=O)Nc2ccccc2C)nc(O)cc1=O	29%	2%	-1%	3%	10µM*	-16%	11%[114 µM]	12%[91.9 µM]	-7%
COc1ccccc1Nc1nc(-c2c(C)nc3ncccn23)cs1	10%	1%	-13%	16µM*	?	-3%	.	.	?
COC(=O)C1=C(C)N(c2ccc(C(=O)OC)cc2)C(=O)C1	-4%	-3%	-5%	-3%	0%	-9%	.	.	.
CNc1ccc(Br)cc(C(=O)/C=C/c2ccc(OC)cc2)c1=O	12%	?	-16%	25µM*	?	?	.	.	-13%
O=C(CSc1nnnn1-c1cccc2ccccc12)Nc1ccc(N2CCOCC2)c(Cl)c1	-5%	0%	.	1%	i	-2%	.	.	.
Cc1cc(C)cc(NC(=O)c2nnn(Cc3cc(C)ccc3C)c2N)c1	16%	3%	-4%	-7%	1.8µM*	-9%	?	?	-18%
Cc1c(N=C2C=C(Br)C(=O)C(Br)=C2)c(=O)n(-c2ccccc2)n1C	-3%	8.9µM*	.	-16%	22µM*	-24%	24%[114 µM]	.	.
CCOC(=O)/C=C/CCC/C=C/C(=O)c1ccccc1	-7%	-16%	.	-6%	-15%	-3%	.	.	.
COc1ccc(NC(=O)CSc2nnc(-c3ccccn3)n2N)cc1Cl	6%	13%	?	7%	1%	-4%	.	.	.
O=C(CSc1nnc2ccccn12)N1CCc2ccccc2C1	14%	-2%	-1%	?	-7%	-2%	.	.	.
C=CC[N@@+]12CC[C@@]34c5ccccc5N5/C=C6/[C@H]7C[C@H]8[C@@]9(CC[N@@+]8(CC=C)C/C7=C/CO)c7ccccc7N(/C=C(/[C@@H](C[C@@H]31)/C(=C\CO)C2)[C@H]54)[C@@H]69	.	-1%[21 µM]	.	.	.	.	.	.	.
O=C(OCc1nnc(-c2ccccc2)o1)c1ccc(S(=O)(=O)NCc2ccco2)cc1	1%	?	-29%	0%	40µM*	-12%	.	.	?
COCCNC(=O)/C(C#N)=C/c1ccc(N2CCOCC2)o1	4%	18%	-16%	?	-15%	-1%	.	.	.
CCN1CCN(c2nc(Nc3ccc(NC(C)=O)cc3)nc(Nc3ccc(NC(C)=O)cc3)n2)CC1	5%	-4%	.	-2%	32µM*	18µM*	.	.	22µM*
O=C(O)Cc1cccc2c(=O)cc(-c3ccccc3)oc12	2%[14.2 µM]	.	.	.	.	.	.	.	.
C=CCN1C(=O)CS/C1=C(\C#N)S(=O)(=O)c1ccc(C)cc1	185%	-5%	.	2%	20µM*	-10%	.	.	?
N#C/C(=C\c1ccco1)c1nc2ccccc2s1	71%	-10%	-2%	1%	?	-3%	.	.	.
CCC(C)(C)C1CCC2(CC1)NC(=O)N(CC(=O)NC(C)CCc1ccccc1)C2=O (stereo not drawn)	.	-3%	3%	.	.	.	.	.	.
CCOC(=O)CNC(=O)O[C@@H]1C(=O)c2ccc(OC)cc2O[C@H]1c1ccc2c(c1)OCO2	-24%	13%	.	6%	1%	0%	.	.	.
Cc1ccc(/C=C2/SC(=O)NC2=S)o1	5µM*	13µM*	.	?	18µM*	-12%	13%[114 µM]	35µM*	?
COc1cc(SC)ccc1C(=O)Nc1ccc(S(=O)(=O)Nc2nccc(C)n2)cc1	.	.	.	.	.	6%	.	.	.
SMILES	RGS12 GoLoco inh	APE1 inh	L3MBTL1 inh	KDM4E inh	RECQ1 inh-1	BLM inh	RECQ1 inh conf	RECQ1 ADP FP	RECQ1 inh-2
COc1c(CO)cc(CO)cc(CO)c1=O	-1%	1%	.	-12%	-1%	-1%	.	.	.
COC(=O)c1cccc(C(=O)Oc2cccc(Br)c2)n1	-12%	-1%	3%	5%	14µM*	0%	11%[114 µM]	28%[91.9 µM]	-5%
NC(=O)c1sc2nc(-c3ccco3)ccc2c1N	-1%	?	-2%	?	11µM*	-7%	.	.	-17%
CCC[C@@H]1C[C@@H](C(=O)N[C@@H]([C@H]2O[C@H](SC)[C@H](O)[C@@H](O)[C@H]2O)[C@H](C)Cl)N(C)C1	.	0%[21 µM]	.	.	.	.	.	.	.
COc1cccc(CNC(=O)c2cnc3sc(N4CCCC4)nn3c2=O)c1OC	.	.	.	.	.	0%	.	.	.
CCN(CC)S(=O)(=O)c1cc(NC(=O)COC(=O)C2CCC2)ccc1C	.	10%	2%	.	.	.	.	.	.
NC(=O)C1CCN(C2=C(Cl)C(=O)c3ccccc3C2=O)CC1	-41%	1%	?	7%	2%	-10%	.	.	.
CCCc1ccc(OC(C)C(=O)Nc2sc3c(c2C(=O)OC)CCCCC3)cc1 (stereo not drawn)	.	.	.	.	.	-6%	.	.	.
CC1CN(S(=O)(=O)c2ccc(C(=O)Nc3ccc(S(=O)(=O)Nc4nccs4)cc3)cc2)CC(C)O1 (stereo not drawn)	9%	-11%	-13%	-1%	7%	-3%	-4%	7%	.
Nc1c(N2CCCC2)cc(Cl)c2nonc12	.	?	28µM*	?	?	?	.	.	?
[O-][n+]1cccc2c(Br)cc(Br)c(O)c21	2%	-4%	.	-26%	-10%	-15%	.	.	.
COc1cc([C@@H]2c3cc4c(cc3[C@@H](OC3OC5COC(C)OC5C(O)C3O)[C@H]3COC(=O)[C@H]23)OCO4)cc(OC)c1O (stereo partly drawn)	-17%	-1%	.	.	-15%	.	.	.	.
Cc1c(NC(=S)N/N=C\c2ccccc2O)c(=O)n(-c2ccccc2)n1C	15%	-12%	?	?	-2%	0%	.	.	.
